# Assay outcomes as filed in PubChem.
# IL-1B inflam inh: inhibitors of inflammasome signaling (IL-1 beta secretion). THP-1 LPS/ATP IL-1B secretion, AlphaLISA, 16 h; stronger effect = lower value. activity change, % at 57.5 µM. 360,000 tested, 4.7% active; in the data active = activity change below about -50%; inconclusive = mostly about -30% to -49%
#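 Secreted IL-1B measured by AlphaLISA bead assay after 16 h compound exposure of THP-1 cells; compounds (final up to 57.5 uM) added 1 h before LPS (250 ng/mL) and ATP (1.25 mM) stimulation; lower signal means less secretion.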
# MCF10A rerep: DNA re-replication induction in MCF 10a cells | Potency, µM (titrated, usually from 46.1 µM), most hits filed as activators | MCF 10A DNA re-replication, Hoechst nuclear intensity, 48 h | AID 624296 | 350,000 tested, 2.9% active; also: nearly all actives have a fitted effect of over 50% in size
# SW480 rereplic: inducers of DNA re-replication in SW480 colon cancer cells; 340,000 tested, 1.8% active; SW480 DNA re-replication, Hoechst DNA content imaging, 48 h; AID 624297; Potency, µM (series often up to 46.1 µM), actives largely listed as activators; also: nearly all actives have a fitted effect of over 55% in size
#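 Treated cells incubate 48 hr (37 C, 5% CO2), are stained 40 min with Hoechst, and nuclear fluorescence is enumerated; a rise in nuclei with high DNA signal marks re-replication.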
# BCR signal inh: blocks chronic active B-cell receptor signaling; ABC-DLBCL IkBa-CBG/CBR reporter, luminescence ratio, 4 h; Potency, µM (highest dose often 46.1 µM), most hits filed as inhibitors; 340,000 tested, 0.05% active; active = well fitted inhibition curve with a large enough effect in the signal ratio, with a control signal flat, not every such curve was filed as active; inconclusive = small, poorly fitted or top-dose-only effect, or effect the other way, or a change in a side signal; the % refers to the signal ratio
#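 Concentration-response series (up to 46 uM) were applied to TMD8 dual-reporter cells for 4 h at 37C with doxycycline. Green/red ratio, after filter-overlap correction, defined %Activity; red signal alone was normalised to basal cells and zero luminescence.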
# DT40 TDP1 CPT: growth inhibition of DT40 Tdp1-/-;hTDP1 cells with camptothecin (screen for TDP1 inhibitors). chicken DT40 Tdp1-/-;hTDP1 cells + 20 nM CPT, ATP luminescence, 48 h. Potency, µM (highest dose often 46.2 µM), usual class: inhibitors. 420,000 tested, 12% active; also: nearly all actives have a fitted effect of over 55% in size
#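 Cell growth measured by CellTiter-Glo luminescence after a minimum 48 h, 37 C compound exposure with 20 nM CPT in Tdp1-knockout DT40 cells stably expressing hTDP1, seeded 400/well; qHTS titration format.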
# DT40 TDP1 no CPT: qHTS for Inhibitors of human tyrosyl-DNA phosphodiesterase 1 (TDP1): qHTS in cells in absence of CPT; DT40 Tdp1-/- hTDP1 cells, no CPT, ATP luminescence, 48 h; Potency, µM (doses to about 46.2 µM), most hits filed as inhibitors; 420,000 tested, 15% active; also: nearly all actives have a fitted effect of over 55% in size
#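 Growth of hTDP1-complemented DT40 Tdp1-knockout cells is measured by ATP luminescence after at least 48 hr compound exposure at 37 °C, with DMSO substituting for the 20 nM CPT used in the parallel screen.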
# A number is an active result; – = inactive; ? = inconclusive; · = no result shown; [ ] = another dose, or the depositor's remark. Compounds with a hit are over-represented: about 19% of the library has one in this group of screens. Unless noted, calls follow the shape of the dose curve; as a rule, active = well fitted curve in the direction sought with a large enough effect; inconclusive = small, poorly fitted or top-dose-only effect, or another doubt; inactive = no such curve, though single readings can be large; an effect the other way counts as inactive or inconclusive.
SMILES,IL-1B inflam inh,MCF10A rerep,SW480 rereplic,BCR signal inh,DT40 TDP1 CPT,DT40 TDP1 no CPT
C=CCn1c[n+](CC(=O)c2ccc(Br)s2)c2ccccc21,-65,–,–,–,21µM,12µM
CCc1ccc(N2CC(C(=O)Nc3ccccc3F)CC2=O)cc1 (centres undefined),–,–,–,–,–,–
CCCCCCCCC(c1nc2ccccc2[nH]1)N1CCN=C1c1cc2ccccc2[nH]1 (centres undefined),-66,·,·,·,7.3µM,6.5µM
Cc1ccc(NC(=O)CN(C)S(=O)(=O)c2ccc3c(c2)n(C)c(=O)c(=O)n3C)cc1C,·,·,·,·,–,–
O=C(NCCC1=CCCCC1)C1CCN(S(=O)(=O)c2ccc(Br)s2)CC1,–,?,–,?,20.6µM,20.6µM
CC(C)C[C@H]1CN(CCCC[C@@H]2CNC(=O)C(=O)N2CC2CCCCC2)C(=O)C(=O)N1CCc1ccc(O)cc1,–,·,·,·,–,–
CSC1=NC(C)(C)C=C(/C=C/c2c(Cl)cccc2Cl)N1,-97,?,–,?,–,–
Cn1c(-n2c(-c3ccco3)nc3ccccc3c2=O)nc2ccccc21,–,?,?,–,3.7µM,5.8µM
N#Cc1cnn2c(=O)[nH]cnc12,–,·,·,·,–,–
Cc1[nH]c(C)c(S(=O)(=O)N2CCN(c3ccccc3F)CC2)c1C(=O)N1CCCC1,–,–,–,–,–,–
COC(=O)[C@]12CCCCC=C1N(CCC1=CCCCC1)C(=O)[C@H](CC(=O)NCC13CC4CC(CC(C4)C1)C3)C2,–,·,·,·,?,?
O=C(O)CCCCCNC(=O)OCC1c2ccccc2-c2ccccc21,–,–,–,–,4.11µM,11.6µM
CCCCc1ccc(Nc2ncnc3nc[nH]c23)cc1,–,–,–,?,–,–
Clc1cccc(Cc2c(C3CCCCC3)nc3c4ccccc4ccn23)c1,–,·,·,·,?,16.4µM
CCOC(=O)c1ccc(Nc2ncnc3c2cnn3C)cc1,–,–,–,?,?,?
COc1ccccc1NC(=O)c1cc2c([nH]c1=O)CC(C)(C)CC2=O,·,·,·,·,–,–
CC(=O)NC(Cc1c(F)c(F)c(F)c(F)c1F)C(=O)NCC(N)C(=O)c1ccccc1 (centres undefined),·,·,·,·,?,20µM
CCNc1ncc2nc(-c3cn(C)c4ccccc34)c(=O)n(Cc3ccc(F)cc3)c2n1,·,·,·,·,–,–
COc1ccc(-n2c(-c3ccc(Br)cc3)c[n+]3c2CCC3)cc1,-67,?,–,–,18µM,4.6µM
O=C(CN1CCOCC1)NNc1c2ccccc2nc2ccccc12,–,–,–,?,–,–
CN1CCN(c2ncc3nc(-c4cccc(C#N)c4)c(=O)n(CCC#N)c3n2)CC1,·,·,·,·,?,20.6µM
CCCCn1c(N)c(N(CC(C)C)C(=O)c2ccc(S(=O)(=O)N3CCCCCC3)cc2)c(=O)[nH]c1=O,–,–,–,–,–,?
O=C1C2C3C=CC(C3)C2C(=O)N1/N=C/c1ccc(-c2ccccc2[N+](=O)[O-])o1 (centres undefined),–,?,–,–,?,–
CCCCOc1ccc(C(=O)N(C)CC(=O)Nc2ccc(C)cc2)cc1,–,–,?,–,–,–
CC[C@]12c3[nH]c4ccc(Cl)cc4c3CCN1C(=O)[C@@H](CC(=O)NCCc1ccccn1)C[C@@H]2C(=O)N1CCN(C(=O)C2CC2)CC1,–,–,–,?,?,?
SMILES,IL-1B inflam inh,MCF10A rerep,SW480 rereplic,BCR signal inh,DT40 TDP1 CPT,DT40 TDP1 no CPT
COC(=O)c1cccc(NC(=O)/C=C/c2cccc([N+](=O)[O-])c2)c1,–,–,–,?,?,13µM
CCCOc1ccc(/C=C/C(=O)O)cc1OC,–,–,–,–,–,–
O=C(NC1CC(=O)N(c2ccc(Cl)cc2)C1)c1ccc2c(c1)OCO2 (centres undefined),·,·,·,–,–,?
O=C(CN1C(=O)/C(=C2/SC(=S)N(CCS(=O)(=O)O)C2=O)c2ccccc21)Nc1cccc(Br)c1,–,–,–,–,–,–
CCC1SC(CC)C(=O)N(CC(=O)NCCc2ccccc2)C1=O (centres undefined),–,–,–,–,–,–
CCOC(=O)[C@]12CCCC=C1N(Cc1ccco1)C(=O)[C@H](CC(=O)NCCc1ccccc1OC)C2,–,·,·,·,?,?
CCC1CCC(N2CCN(c3ccc([N+](=O)[O-])cc3)CC2)CC1 (centres undefined),-60,–,–,–,?,?
O=C(O)CSc1nc2ccc(NC(=O)COc3ccc(Cl)cc3)cc2s1,·,·,·,·,–,–
CCCCN(CC)CCCNC(=O)Cn1nc(CC)n2c(cc3sccc32)c1=O,·,·,·,·,–,?
COc1ccc2[nH]c(C(O)C(O)c3nc4c(OC)c(OC)ccc4[nH]3)nc2c1OC (centres undefined),·,·,·,·,1µM,0.28µM
Cc1ccc(C2=NS(=O)(=O)N(C)C(C(=O)NC3CCCCC3)=C2)cc1,–,–,–,–,–,–
Cc1nc2ccc(NC(=O)c3ccc(S(=O)(=O)N(C)C)cc3)cc2s1,–,–,–,–,–,–
COc1ccccc1N(CC(=O)NCCSc1ccccc1)S(=O)(=O)c1ccccc1,–,–,–,·,?,18µM
Cc1cnc(-c2nc3ccccc3n2C(C(=O)NC(C)(C)C)c2ccccc2)cn1 (centres undefined),–,·,·,·,–,–
Nc1nonc1C(=O)NCCNCc1cccc(Cl)c1Cl,·,·,·,·,–,–
COc1cccc(CNC(=O)CCc2ccc(OC)c(OC)c2)c1,–,–,–,–,–,–
O=C(/C=C/[C@H]1O[C@@H](n2ccc(=O)[nH]c2=O)[C@H](O)[C@@H]1O)NCc1cccnc1,–,·,·,·,–,–
CC(=O)c1ccccc1C(=O)N1CCCC(C(=O)c2ccc(C(F)(F)F)cc2)C1 (centres undefined),–,–,–,–,23µM,23µM
CCCSc1nc2sc3c(c2c(=O)n1-c1ccc(C)cc1)CCCC3,·,·,·,·,?,9.2µM
CCCCN(C)C(=O)c1nc2ccccn2c1CN1CCN(C/C=C/c2ccccc2)CC1,–,–,–,–,?,26µM
NC(=O)N/N=C/c1ccccc1OCc1cccc2ccccc12,–,–,–,–,–,–
CN(C)S(=O)(=O)c1ccc(-c2csc(N/N=C/c3ccco3)n2)cc1,-94,?,–,?,12µM,8.2µM
